Results as given in PubChem BioAssay AID1307 (SRMLSC, 2008).
Fewer than 10 of roughly 1,200 compounds were called active.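 How the source made its calls: active means inhibition reaching a set limit at one or more tested concentrations; inactive means inhibition under that limit at every dose.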 Only a sample is shown. Results with a measured potency or affinity are listed apart.

Experiment: yeast RAM network inhibitors, dose response, S. cerevisiae (AID 1307);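 further: 0% = DMSO vehicle wells and 100% = 10 µM 1-NA-PP1 control; higher inhibition means more yeast growth since RAM block rescues cells from 5-FOA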
Conditions: S. cerevisiae RAM network URA3 reporter, 5-FOA growth OD615, active compounds read high, yeast express analog-sensitive mutant Cbk1 kinase; at 100 µM unless noted

Max inhibition, inactive:
Cc1ccc(-n2c(O)c(/C=N/c3ncn[nH]3)c3ccccc3c2=O)cc1 10.6%
COc1ccc(/C=C(\C#N)C(=O)NCCc2ccccc2)cc1OCc1ccccc1 4.42% [at 1.563 µM]
CCOC(=O)C1=C(c2ccccc2)N=c2s/c(=C\c3cc(OC)c(OC)c(OC)c3)c(=O)n2C1c1cccs1 (stereo not given) 14.2%
O=C(COC(=O)c1cc(Cl)ccc1[N+](=O)[O-])NCc1ccc(Cl)cc1Cl 4.62% [at 1.563 µM]
C=CCSc1nnc(CCCCCN2C(=O)c3cccc4cccc(c34)C2=O)o1 6.81%
Cc1ccc(/C=C/c2ccc(=O)n(Cc3ccccc3Cl)n2)cc1 3.92% [at 3.125 µM]
O=C(/C=C/c1cccc(C(F)(F)F)c1)Nc1cccc(C(F)(F)F)c1 2.77% [at 12.5 µM]
COc1ccc(C(=O)/C=C/c2ccc(OC)c(COc3ccccc3F)c2)cc1 3.26% [at 12.5 µM]
S=C(NCCC(c1ccccc1)c1ccccc1)Nc1ccccc1Cl 2.81%
Cc1ccc(NC(=O)Cc2ccc(Cl)c(Cl)c2)cc1S(=O)(=O)N(C)C 1.65%
CCN(CC)S(=O)(=O)c1cccc(C(=O)OCC(=O)c2ccc3c(c2)OCCO3)c1 3.81% [at 6.25 µM]
CC(C)Cn1c(N)c(-c2nc(C(C)C)c(C(=O)c3ccccc3F)s2)c(=O)n(C)c1=O 7.65%
COc1cccc(CN(Cc2ccccc2F)S(=O)(=O)c2ccc(S(=O)(=O)NCc3ccccc3)cc2)c1 4.33%
COc1cccc(CN(Cc2ccco2)C(c2ccc(F)cc2)c2nnnn2C(C)(C)C)c1 (stereo not given) 5.18%
O=C(COC(=O)c1ccc(CSc2ccc(Cl)cc2)cc1)Nc1ccccc1 4.59%
CCOC(=O)c1c(-c2ccc(OC)cc2)csc1NC(=O)CSc1ccccc1 5.06%
C=C(C)CNC(=S)Nc1nc2c(cc1C(=O)OCC)CCCC2 2.44% [at 25 µM]
COC(=O)c1cc(=O)n(CCc2ccccc2)c(=Nc2ccc(F)cc2)s1 4.08% [at 50 µM]
O=C(O)CSc1nc(-c2ccc(Cl)cc2)nc2c1oc1ccccc12 6.31% [at 50 µM]
COc1ccc(OC)c(NC(=O)C(Sc2ccccc2)c2ccccc2)c1 (stereo not given) 4.44% [at 50 µM]
O=C(Nc1ccccc1-c1nnc(SCc2ccccc2Cl)o1)c1ccccc1 2.67% [at 50 µM]
Cc1ccccc1N1C(=O)CC1(C#N)c1ccc(OCc2ccccc2)cc1 (stereo not given) 3.12% [at 50 µM]
O=C(CC12CC3CC(CC(C3)C1)C2)NC(=S)NCc1ccco1 5.22% [at 50 µM]
Cc1ccc(Cl)cc1N1CCN(S(=O)(=O)c2ccc3[nH]c(=O)c(=O)[nH]c3c2)CC1 4.39%
O=C(CCCSc1nc2ccccc2[nH]1)Nc1nnc(-c2ccccc2)o1 1.46% [at 1.563 µM]
Cc1cc(NC(=O)COC(=O)C(Nc2ccc(C(F)(F)F)cc2Cl)C(C)C)no1 (stereo not given) 3.28% [at 12.5 µM]
Cc1ccccc1NC(=O)CCCSc1nc2ccccc2s1 1.4% [at 25 µM]
O=C(OC(C(=O)Nc1cccc(C(F)(F)F)c1)c1ccccc1)C1CCCCC1 (stereo not given) 3.65% [at 50 µM]
C=CCOc1c(Br)cc(CNc2ccc(NC(=O)C(C)C)c(OC)c2)cc1OCC 2.15% [at 3.125 µM]
COc1ccccc1-n1c(COc2ccccc2-c2ccccc2)nnc1SCC(=O)c1c(N)n(C)c(=O)n(C)c1=O 11.9%
COc1ccc(Br)cc1C(=O)Nc1ccccc1-c1ccccc1 6.2% [at 50 µM]
CCCC[C@@H]1C[C@H]1[C@@H](NC(=O)c1ccccc1)c1ccccc1C(F)(F)F 3.06%
CCOc1ccccc1NC(=O)C(OC(=O)c1cc(C)oc1C)c1ccccc1 (stereo not given) 4.82%
Cc1ccccc1Oc1ccc(-c2nc(N)nc(N)n2)cc1 3.9%
O=S(=O)(c1ccccc1F)N(Cc1ccco1)Cc1nnc(-c2ccccc2Br)o1 2.49% [at 1.563 µM]
Cc1ccc(C)c(N2CCN(C(=O)c3ccc(Cn4c(=S)[nH]c5ccc(N6CCOCC6)cc5c4=O)cc3)CC2)c1 5.67%
CCOC(=O)C(C)Sc1nc2c(c(-c3cccs3)c1C#N)CCC2 (stereo not given) 3.89% [at 50 µM]
Cc1ccc(OCc2nnc(SCC(=O)Nc3ccc4c(c3)OCCO4)n2Cc2ccco2)cc1 0.12% [at 0.782 µM]
COC(=O)c1ccc(CSc2nc(-c3ccco3)cc(C(F)(F)F)n2)o1 5.27%
CCCCOc1nc2ccccc2nc1C(C#N)C(=O)NC1CCCCC1 (stereo not given) 4.45%
COc1ccc(-c2ccc(-c3noc(C4CCCCC4)n3)c(OC)n2)cc1 3.89% [at 50 µM]
O=C(CSc1nc2ccccc2s1)CSc1nc2ccccc2s1 5.31%
O=C(Nc1ccccc1Cl)c1cccc(COc2cc(Cl)ccc2Cl)c1 2.59%
COc1ccc(Cc2nc(-c3ccc(-n4cccc4)cc3)no2)cc1OC 5.67%
CCCCOc1cccc(C(=O)NC(=S)Nc2cccc(C(F)(F)F)c2)c1 4.25%
